# Results filed as inconclusive are left out. Entries that show only a call come without a potency. Values without a mark were called inactive. Active and inactive are the calls of the source. Unless noted, calls follow the shape of the full dose curve.
# Assays:
# [1] = qHTS assay to identify small molecule agonists of the vitamin D receptor (VDR) signaling pathway - cell viability counter screen (AID 743224; active = well fitted curve in the direction sought with a large enough effect in the repeat runs; an effect the other way counts as inactive or inconclusive; also: series mostly up to about 63 µM; nearly all actives have a fitted effect of over 50% in size)
# Summary of the method: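 Plated VDR-bla cells (4 h, 37C) received compound, incubated 16 h, then LiveBLAzer substrate 2 h RT; CellTiter-Glo added afterwards, luminescence read at 30 min.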
# [2] = qHTS assay to identify small molecule agonists of the NFkB signaling pathway - cell viability counter screen (AID 1159515); also: nearly all actives have a fitted effect of over 55% in size; also: potency is read from the fitted curve at half-maximal effect; as to activity, negative = cytotoxic: series mostly up to about 61 µM
# Summary of the method: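 Using the same wells as the NFkB reporter read, ME-180 NFkB-bla cells given compounds for 5 hr were assessed for viability via CellTiter-Glo, with luminescence taken after a 30 min room-temperature incubation.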
# [3] = qHTS assay to identify small molecule agonists of the endoplasmic reticulum stress response signaling pathway (AID 1159516; active = well fitted activation curve with a large enough effect in the signal ratio in the repeat runs, not every such curve was filed as active; the % refers to the signal ratio)
# Summary of the method: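 An ESRE-bla HeLa cell assay: compounds were pin-transferred from DMSO onto overnight-plated cells and left 5 hr at 37 C. Substrate was then loaded for 2 hr at room temperature before reading fluorescence at 460 nm and 530 nm.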
# [4] = qHTS assay to identify small molecule agonists of the endoplasmic reticulum stress response signaling pathway - cell viability counter screen (AID 1159517);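 also: HeLa cells carrying an ER stress response element beta-lactamase reporter; series mostly up to about 61 µM; nearly all actives have a fitted effect of over 50% in size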
# Summary of the method: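 Luminescence readout: CellTiter-Glo, 30 min RT, same wells as the ESRE-bla reporter read. HeLa ESRE-bla, 1,500 cells/well, o/n 37 C; cpd 5 hr 37 C/5% CO2.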
# [5] = qHTS assay to identify small molecule antagonists of the retinoid-related orphan receptor gamma (ROR-gamma) signaling pathway - cell viability counter screen (AID 1159520; active = well fitted curve in the direction sought with a large enough effect in the repeat runs; an effect the other way counts as inactive or inconclusive; also: nearly all actives have a fitted effect of over 50% in size; also: potency is read from the fitted curve at half-maximal effect)
# Summary of the method: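 Tet-on ROR gamma CHO cells (1,000/well) were plated 4 hr, given compounds in DMSO for 2 hr at 37 C, then induced with 1 uM final doxycycline for 16 hr. Viability was read as ATP by CellTiter-Glo luminescence after 30 min.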
# [6] = qHTS assay to identify small molecule agonists of the AP-1 signaling pathway - cell viability counter screen (AID 1159525); also: nearly all actives have a fitted effect of over 55% in size; also: potency is read from the fitted curve at half-maximal effect
# Summary of the method: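 ME-180 AP-1-bla, 2500 cells/well, Opti-MEM + 0.5% dialyzed FBS; overnight 37 °C; cpd 15-pt titration, 5 h 37 °C; CellTiter-Glo 30 min RT; luminescence read; normalised to TOAB and DMSO controls.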
# [7] = qHTS assay to identify small molecule agonists of the AP-1 signaling pathway (AID 1159526)
# [8] = target: Retinoic acid receptor RXR-alpha (Homo sapiens) (UniProt P19793); assay: qHTS assay to identify small molecule agonists of the RXR signaling pathway (AID 1159527); also: nearly all actives have a fitted effect of over 35% in size
# Summary of the method: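 Fluorescence ratio readout (460 vs 530 nm) from GeneBLAzer RXR-alpha HEK 293T cells after 16 hr compound treatment; cells seeded 5 hr beforehand in low-serum, charcoal-stripped medium.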
# [9] = qHTS assay to identify small molecule antagonists of the vitamin D receptor (VDR) signaling pathway - cell viability counter screen (AID 743225; active = well fitted curve in the direction sought with a large enough effect in the repeat runs; an effect the other way counts as inactive or inconclusive; also: nearly all actives have a fitted effect of over 50% in size; also: potency is read from the fitted curve at half-maximal effect)
# Summary of the method: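 In this counter screen, VDR-bla HEK 293T cells receive test compound plus 3 nM final calcitriol for 16 h at 37C. Room-temperature steps of 2 h with the beta-lactamase substrate, then 30 min with CellTiter-Glo, precede the luminescence read.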
# [10] = target: Nuclear receptor ROR-gamma (Homo sapiens) (UniProt P51449); assay: qHTS assay to identify small molecule antagonists of the retinoid-related orphan receptor gamma (ROR-gamma) signaling pathway (AID 1159521; active = well fitted curve in the direction sought with a large enough effect in the repeat runs; an effect the other way counts as inactive or inconclusive; also: nearly all actives have a fitted effect of over 50% in size; also: potency is read from the fitted curve at half-maximal effect)
# Summary of the method: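 Screening format: cell-based luciferase reporter in CHO cells with doxycycline-inducible RORγ. Compound pre-exposure lasts 2 h, doxycycline is 1 uM final, induction runs 16 h at 37 C, and ONE-Glo luminescence is read.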
# Retinoic acid receptor RXR-alpha (Homo sapiens), sequence (P19793 whole entry, looked up): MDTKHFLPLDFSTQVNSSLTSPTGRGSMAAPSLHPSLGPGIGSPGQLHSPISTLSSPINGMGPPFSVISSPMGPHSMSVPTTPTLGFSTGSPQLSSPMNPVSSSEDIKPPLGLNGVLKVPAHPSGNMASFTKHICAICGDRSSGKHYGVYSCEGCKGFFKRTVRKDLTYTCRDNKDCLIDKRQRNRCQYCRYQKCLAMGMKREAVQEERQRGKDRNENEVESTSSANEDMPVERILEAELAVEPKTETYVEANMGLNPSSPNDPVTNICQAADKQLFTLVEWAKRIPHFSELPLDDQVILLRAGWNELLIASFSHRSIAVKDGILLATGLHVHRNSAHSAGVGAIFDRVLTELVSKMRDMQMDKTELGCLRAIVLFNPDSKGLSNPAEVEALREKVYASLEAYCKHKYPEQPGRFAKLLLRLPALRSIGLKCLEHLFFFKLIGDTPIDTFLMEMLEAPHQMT
smiles,measurement,setting,value
O=C(Cl)c1ccc([N+](=O)[O-])cc1,Potency,[1],inactive
same,Potency,[2],inactive
same,Potency,[3],inactive
same,outcome,[4],inactive
same,Potency,[5],inactive
same,Potency,[6],inactive
same,Potency,[7],inactive
same,Potency,[8],inactive
CC1(C)[C@H]2CC[C@]1(C)[C@H](O)C2,Potency,[1],inactive
same,Potency,[9],inactive
same,Potency,[2],inactive
same,Potency,[3],inactive
same,outcome,[4],inactive
same,Potency,[5],inactive
same,Potency,[6],inactive
same,Potency,[7],inactive
CC1CCc2cc(F)cc3c(=O)c(C(=O)O)cn1c23 (stereo not given),Potency,[1],inactive
same,Potency,[9],inactive
same,Potency,[2],inactive
same,Potency,[3],inactive
same,outcome,[4],inactive
same,Potency,[5],inactive
same,Potency,[6],inactive
COCCCCCCCCOCCC[Si](C)(O[Si](C)(C)C)O[Si](C)(C)C,Potency,[2],inactive
same,Potency,[3],inactive
same,outcome,[4],inactive
same,Potency,[5],inactive
same,Potency,[6],inactive
same,Potency,[7],inactive
same,Potency,[8],inactive
CCCCCCCCCC(=O)OCC,Potency,[1],inactive
same,Potency,[2],inactive
same,Potency,[3],inactive
same,outcome,[4],inactive
same,Potency,[5],inactive
same,Potency,[6],inactive
same,Potency,[7],inactive
CCN(CCO)CCCC(C)Nc1ccnc2cc(Cl)ccc12 (stereo not given),"activity change, negative = cytotoxicity",[1],1.38% [at 5.95 µM]
same,"viability change, negative = cytotoxic",[9],-0.399% [at 6.95 µM]
same,"activity, negative = cytotoxic",[2],7.84% [at 6.95 µM]
same,activation,[3],-0.628% [at 6.95 µM]
same,"activity change, negative = cytotoxicity",[4],5.2% [at 6.95 µM]
same,"activity, negative = cytotoxicity",[5],0.752% [at 8.39 µM]
same,"viability change, negative = cytotoxic",[6],2.23% [at 6.97 µM]
same,activation,[8],7.66% [at 6.98 µM]
CCOc1ccc(NC(=O)CC(C)=O)cc1,Potency,[1],inactive
same,Potency,[9],inactive
same,Potency,[2],inactive
same,Potency,[3],inactive
same,outcome,[4],inactive
same,Potency,[5],inactive
same,Potency,[6],inactive
same,Potency,[7],inactive
Cc1cccc(C(C)(C)C)c1O,Potency,[1],inactive
same,Potency,[9],inactive
same,Potency,[2],inactive
same,Potency,[3],inactive
same,outcome,[4],inactive
same,Potency,[5],inactive
same,Potency,[6],inactive
same,Potency,[8],inactive
C=CCCCCCC,Potency,[9],inactive
same,Potency,[2],inactive
same,Potency,[3],inactive
same,outcome,[4],inactive
same,Potency,[5],inactive
same,Potency,[10],inactive
same,Potency,[6],inactive
CC1=CC(=O)/C(=C(/C)O)C(=O)O1,Potency,[1],inactive
same,Potency,[9],inactive
same,Potency,[2],inactive
same,Potency,[3],inactive
same,outcome,[4],inactive
same,Potency,[5],inactive
same,Potency,[6],inactive
same,Potency,[7],inactive
CC1=CCC(C(C)C)C=C1 (stereo not given),Potency,[1],inactive
same,Potency,[9],inactive
same,Potency,[2],inactive
same,Potency,[3],inactive
same,outcome,[4],inactive
same,Potency,[5],inactive
same,Potency,[6],inactive
same,Potency,[7],inactive
same,Potency,[8],inactive
C#CCOC(=O)[C@@H](C)Oc1ccc(Oc2ncc(Cl)cc2F)cc1,Potency,[1],inactive
same,Potency,[9],inactive
same,Potency,[2],inactive
same,Potency,[3],inactive
same,outcome,[4],inactive
same,Potency,[5],inactive
same,Potency,[6],inactive
same,Potency,[7],inactive
same,Potency,[8],inactive
CCCCCCCCCCCCCCCC(=O)OC/C=C(C)/C=C/C=C(C)/C=C/C1=C(C)CCCC1(C)C,Potency,[1],inactive
same,Potency,[9],inactive
same,Potency,[2],inactive
same,Potency,[3],inactive
same,outcome,[4],inactive
same,Potency,[5],inactive
same,Potency,[6],inactive
same,Potency,[7],inactive
Nc1ccc(C(=O)Nc2ccccc2N)cc1,Potency,[1],inactive
same,Potency,[2],inactive
same,Potency,[3],inactive
same,outcome,[4],inactive
same,Potency,[5],inactive
same,Potency,[6],inactive
same,Potency,[7],inactive
CC(=O)SCc1ccco1,Potency,[1],inactive
same,Potency,[9],inactive
same,Potency,[2],inactive
same,Potency,[3],inactive
same,outcome,[4],inactive
same,Potency,[5],inactive
same,Potency,[6],inactive
same,Potency,[8],inactive
O=C(O)c1cccc(N(Cc2cccnc2)c2ccc(OC(F)F)c(OC(F)F)c2)c1,Potency,[1],inactive
same,Potency,[9],inactive
same,Potency,[2],inactive
same,Potency,[3],inactive
same,outcome,[4],inactive
same,Potency,[5],inactive
same,Potency,[6],inactive
same,Potency,[7],inactive
CC(C)NCC(O)c1cc(O)cc(O)c1 (stereo not given),Potency,[9],inactive
same,Potency,[2],inactive
same,Potency,[3],inactive
same,outcome,[4],inactive
same,Potency,[5],inactive
same,Potency,[6],inactive
same,Potency,[8],inactive
NC(N)=NN=C(/C=C/c1ccc([N+](=O)[O-])o1)/C=C/c1ccc([N+](=O)[O-])o1,Potency,[9],10.7 µM (active)
same,Potency,[2],13.4 µM (active)
same,Potency,[3],inactive
same,outcome,[4],inactive
same,Potency,[5],2.11 µM (active)
same,Potency,[10],7.5 µM (active)
same,Potency,[6],21.3 µM (active)
C=CC(=O)OCCOC(=O)CCC(=O)O,Potency,[1],inactive
same,Potency,[9],inactive
same,Potency,[2],inactive
same,Potency,[3],inactive
same,outcome,[4],inactive
same,Potency,[5],inactive
same,Potency,[6],inactive
same,Potency,[8],inactive
CCN1CCC[C@H]1CNC(=O)c1c(OC)ccc(Br)c1OC,Potency,[1],inactive
same,Potency,[9],inactive
same,Potency,[2],inactive
same,Potency,[3],inactive
same,outcome,[4],inactive
same,Potency,[5],inactive
same,Potency,[6],inactive
same,Potency,[7],inactive
CN(C(=O)CCCOc1ccc2[nH]c(=O)ccc2c1)C1CCCCC1,Potency,[1],inactive
same,Potency,[9],inactive
same,Potency,[2],inactive
same,Potency,[3],inactive
same,outcome,[4],inactive
same,Potency,[5],inactive
same,Potency,[6],inactive
same,Potency,[8],inactive
CC(C)(C)C1CCCCC1O (stereo not given),Potency,[1],inactive
same,Potency,[9],inactive
same,Potency,[2],inactive
same,Potency,[3],inactive
same,outcome,[4],inactive
same,Potency,[5],inactive
same,Potency,[6],inactive
same,Potency,[8],inactive
O=C(O)Cc1cc(I)c(Oc2ccc(O)c(I)c2)c(I)c1,Potency,[2],inactive
same,Potency,[3],inactive
same,Potency,[5],inactive
same,Potency,[6],inactive
Cc1ccc(C(C)c2ccc(C)c(C)c2)cc1C,Potency,[1],inactive
same,Potency,[9],inactive
same,Potency,[2],inactive
same,Potency,[3],inactive
same,Potency,[5],inactive
same,Potency,[6],inactive
same,Potency,[7],inactive
CCCCCc1ccc(N)cc1,Potency,[1],inactive
same,Potency,[9],inactive
same,Potency,[2],inactive
same,Potency,[3],inactive
same,Potency,[5],inactive
same,Potency,[10],inactive
same,Potency,[6],inactive
same,Potency,[8],inactive
O=C(Nc1ccccc1)OCC(CN1CCCCC1)OC(=O)Nc1ccccc1 (stereo not given),Potency,[9],inactive
same,Potency,[2],inactive
same,Potency,[3],inactive
same,Potency,[5],inactive
same,Potency,[10],inactive
same,Potency,[6],inactive
same,Potency,[7],inactive
CNS(=O)(=O)Cc1ccc2[nH]cc(CCN(C)C)c2c1,Potency,[1],inactive
same,Potency,[2],inactive
same,Potency,[3],inactive
same,Potency,[5],inactive
same,Potency,[10],inactive
same,Potency,[6],inactive
same,Potency,[8],inactive
Cc1cc(O)ccc1N,Potency,[9],inactive
same,Potency,[2],inactive
same,Potency,[3],inactive
same,Potency,[5],54.8 µM (active)
same,Potency,[10],24.5 µM (active)
same,Potency,[6],inactive

# Reference: PubChem BioAssay (Tox21)
